These results are taken from PubChem BioAssay AID488922 (Johns Hopkins Ion Channel Center, 2010).

Among all 310,000 compounds or so, about 3,800 (1.2%) were called active.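 How the source made its calls: active means ratio B-score over 3 SD below the library mean, with starting fluorescence within 5 SD of its mean; inactive means the rest, inconclusive results apart.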 Many of the other results were omitted from the sample, so actives are more common in it than they were.

Potassium channel subfamily K member 9 (Homo sapiens), sequence (Q9NPC2 whole entry, looked up): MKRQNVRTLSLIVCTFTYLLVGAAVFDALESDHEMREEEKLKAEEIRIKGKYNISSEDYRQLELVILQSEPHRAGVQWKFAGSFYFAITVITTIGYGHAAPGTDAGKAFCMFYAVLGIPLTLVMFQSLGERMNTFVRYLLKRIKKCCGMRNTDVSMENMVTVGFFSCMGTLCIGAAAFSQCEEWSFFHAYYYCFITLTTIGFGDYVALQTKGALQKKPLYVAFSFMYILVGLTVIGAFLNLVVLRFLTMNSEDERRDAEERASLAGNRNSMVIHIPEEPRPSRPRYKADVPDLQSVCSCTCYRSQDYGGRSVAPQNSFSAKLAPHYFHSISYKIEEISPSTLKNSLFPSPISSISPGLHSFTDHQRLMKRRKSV

This assay addresses Potassium channel subfamily K member 9 (Homo sapiens) (UniProt Q9NPC2). Put plainly: KCNK9 potassium channel inhibitors, primary screen, HEK293 cells, thallium flux (AID 488922).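 On B-score: negative B-score means less thallium flux so channel inhibition.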 The settings on record: HEK293 KCNK9, FluxOR thallium flux fluorescence, at 10 µM; hits give low values.
On to `COc1ccc(-c2nc3n(c(=O)c2C#N)CCS3)c(OC)c1`, for which the B-score entry is “inactive”. In the case of `Cc1c(CCC(=O)O)c(=O)oc2c(C)c(OCc3ccccc3Cl)ccc12` it was “inactive”; in that of `COc1cccc(CNC(=O)C(=O)NCCC2CCCCN2S(=O)(=O)c2ccc(C)cc2)c1` (stereo unspecified), “inactive”; in that of `O=C(N/N=C/c1cccnc1)c1cc2ccccc2cc1O`, “inactive”.

Consider `Cc1ccc(-c2csc(NCCc3nc4cc(Cl)c(Cl)cc4n3CCOCCO)n2)cc1`, for which the B-score is -9.6 (active).

For `CCCCCOC(=O)C1=C(C)Nc2nnnn2C1c1ccc(OC)c(OC)c1OC` (stereo unspecified), the B-score entry is “inactive”. For `COc1ccc(OCCCC(=O)NCCc2ccccc2)cc1`, the B-score entry was “inactive”.

Turning to `OC(c1ccc(Cl)cc1)C(CN1CCOCC1)c1ccccc1` (stereo unspecified), the B-score result was “inactive”. As for `CCCCCC(O)c1cccc(OCc2ccc3ccccc3n2)c1` (stereo unspecified), the B-score was -16.3 (active). For the molecule `CC1CC(C)CN(S(=O)(=O)c2cccc3nonc23)C1` (stereo unspecified), the B-score result is “inactive”. The entry for `Fc1ccccc1C(c1nnnn1Cc1ccc2c(c1)OCO2)N1CCN(Cc2ccccc2)CC1` (stereo unspecified) is “inactive”; for `CCC(C)(C)n1nnnc1C(c1ccc(OC)c(OC)c1)N1CCN(C(=O)c2ccco2)CC1` (stereo unspecified) it is “inactive”. The figure for `Cn1nc(-c2ccccc2)c(CSc2cccc(Cl)c2)c1Cl` is -8.39 (active). With `Cc1ccccc1NC(=O)CNc1ccccc1N1CCCCC1`, the B-score result is “inactive”.

For the molecule `CCc1ccc(NC(=O)Cn2nc(C)c([N+](=O)[O-])c2C)cc1`, the B-score result was “inactive”. As for `CCCCN(CCCC)CC(O)Cn1c2ccccc2c(=O)c2ccccc21` (stereo unspecified), the B-score entry is “inactive”. For the molecule `CCCC1=Nc2cc(C(=O)NCc3ccco3)ccc2Sc2ccccc21`, the B-score was -8.7 (active).

For the molecule `Cc1cc(C)cc(NC(=O)C2CCCN(S(=O)(=O)c3ccc4[nH]c(=O)ccc4c3)C2)c1` (stereo unspecified), the B-score result is “inactive”. In the case of `Cc1ccc(CN(C(=O)c2sc3ccccc3c2Cl)C2CCS(=O)(=O)C2)cc1` (stereo unspecified) it was -7.41 (active); in that of `CCOc1ccc(NC(=O)N(CC(C)C)CC(C)C)cc1`, “inactive”. The entry for `COc1ccc(-c2nc(N)ncc2-c2ccc(Cl)cc2)c(O)c1` is “inactive”. For the molecule `O=C(Nc1ccccc1-c1ccccc1)c1ccccc1[N+](=O)[O-]`, the B-score entry was “inactive”. The entry for `COc1cc(CCC(=O)N2CCN(c3ccccc3Cl)CC2)cc(OC)c1OC` is “inactive”; for `COc1ccc(NC(=O)c2sc3nc(C)nc(N4CCN(c5ccccn5)CC4)c3c2C)c(OC)c1` it is “inactive”.

Regarding `FC(F)(F)c1cc(-c2cccs2)nc(NCc2ccco2)n1`, the B-score result was “inactive”. The entry for `O=C(Nc1cc(C(F)(F)F)ccc1Cl)C(=O)N1CCCCC1` is “inactive”; for `CC(=O)c1ccc(NC(=O)CCNS(=O)(=O)c2cc(Br)cnc2N)cc1` it is “inactive”; for `CCCCCCCCn1c2c(c(=N)c3c1CCC3)CCCC2` it is -14.2 (active).

For the molecule `Cc1nc2ccccc2nc1N/N=C/c1ccc(O)cc1O`, the B-score result was “inactive”. In the case of `CCCCCn1c(=O)c(C(=O)OCC)c(Cl)c2ccccc21` it was -8.35 (active); in that of `COCCCNC(=S)N1CCN(c2nc(-c3cccc(OC)c3)cs2)CC1`, “inactive”. In the case of `C[C@H](NC(=O)c1nc[nH]c1C(=O)NCC(=O)OC(C)(C)C)C(=O)OCc1ccccc1` it was “inactive”; in that of `COc1ccc(OC)c(C(=O)c2coc3ccc(OC)cc23)c1`, -15 (active); in that of `OCCCNc1nc(-c2ccccc2)c2cc(Cl)ccc2n1`, “inactive”.

For the molecule `COCCNc1cc(-c2ccccc2)nc2cc(-c3cccc(F)c3)nn12`, the B-score was -9.68 (active). The entry for `CC(=O)N[C@@H](C)C(=O)N1CCC(n2nccc2NC(=O)CCCc2ccccc2)CC1` is “inactive”; for `COc1ccc(OC)c(C(c2nnnn2C(C)(C)C)N2CCc3ccccc3C2)c1` (stereo unspecified) it is “inactive”; for `CNC1(c2nnnn2-c2c(C)cccc2C)CCOC(C)(C)C1` (stereo unspecified) it is “inactive”.

Consider `Cc1ccc(C(=O)N/C(=C\c2ccc(F)cc2)C(=O)NCCN2CCOCC2)cc1`, for which the B-score result was “inactive”. Consider `NC(=O)c1ccc(NC(=O)COC(=O)c2c3c(nc4ccccc24)/C(=C\c2ccc4c(c2)OCO4)CCC3)cc1`, for which the B-score entry is “inactive”. For the molecule `CCn1c(Cc2cccs2)nnc1SCC(=O)c1ccc(C)cc1`, the B-score entry is “inactive”. The figure for `Cc1cccc(NC(=O)c2sc3nc4c(c(-c5ccco5)c3c2N)CCC4)c1` is -10.4 (active); for `Nc1cc(C(F)(F)F)ccc1N1CCOCC1` it is “inactive”. For the molecule `Cc1ccccc1C(=O)Nc1ccccc1Sc1ccccc1`, the B-score result is “inactive”.

Consider `COc1ccc(Cl)cc1NC(=O)COC(=O)C(CC(C)C)N1C(=O)C2CC=CCC2C1=O` (stereo unspecified), for which the B-score entry is “inactive”. The figure for `CCC1CCCCN1C(=O)Nc1cccc(NC(=O)N2CCCCC2CC)c1` (stereo unspecified) is -7.72 (active). In the case of `COc1ccccc1-c1nc(SC)n[nH]1` it was “inactive”; in that of `O=C1[C@H]2[C@@H](c3ccc(Cl)cc3)N3C(=O)N(c4cccc(F)c4)C(=O)[C@@]3(Cc3ccccc3)[C@H]2C(=O)N1C1CCCCC1`, “inactive”; in that of `Cc1ccc(CCNC(=O)c2ccc3nc4ccccc4c(=O)n3c2)cc1`, “inactive”.

As for `CC(Sc1nnnn1C)C(=O)NC(=O)NC1CCCCC1` (stereo unspecified), the B-score result was “inactive”.

With `COc1ccc(C(=O)Nc2ccccc2C(=O)NCc2ccco2)cc1`, the B-score result is “inactive”. In the case of `Cc1cs/c(=N\N=C\c2ccc(O)cc2)n1Cc1ccco1` it was -6.66 (active); in that of `COc1cc(NC(=O)c2ccccc2)c(OC)cc1NC(=O)Cc1ccccc1`, “inactive”.

Regarding `O=C(Nc1ccc(Br)cc1)c1cccc(NC(=O)C2C3CC4OC(=O)C2C4C3)c1` (stereo unspecified), the B-score result is “inactive”. The entry for `COCCNc1ncnc2c1nc1n2CCCC1` is “inactive”; for `C(=N\Nc1ccc2ccccc2n1)/c1ccc2c(c1)OCO2` it is -6.68 (active); for `O=C(O)CCS(=O)(=O)c1ccc(-c2ccccc2)cc1` it is “inactive”. The entry for `OCC[C@H]1C[C@H](O)[C@@H](O)[C@]2(CCCCO2)O1` is “inactive”; for `O=C(COc1ccc2c3c(c(=O)oc2c1)CCCC3)NCC(O)c1ccccc1` (stereo unspecified) it is “inactive”; for `CCOC(=O)Cn1c(-c2cccnc2Cl)nc2ccccc21` it is “inactive”. The figure for `COc1ccc(C(CCN(Cc2ccc(OC)c(OC)c2)C(=O)CCl)c2ccccc2)cc1` (stereo unspecified) is -11 (active); for `O=C(c1cc(-c2ccc(O)cc2)on1)N1CCCc2ccccc21` it is “inactive”. In the case of `Cc1ccc(NC(=O)c2cc3ccccc3o2)cc1`, the B-score entry is “inactive”.

On to `CCCCn1c(N)c(N(CCOC)C(=O)c2cccc(S(=O)(=O)N(C)c3ccccc3)c2)c(=O)[nH]c1=O`, for which the B-score result was “inactive”. In the case of `COc1ccc2[nH]c(C)c(CCN(Cc3cccs3)C(=S)Nc3ccccc3OC)c2c1` it was “inactive”; in that of `COc1ccc(C2CC(c3cccs3)=NN2C(=O)CCC(=O)O)cc1OC` (stereo unspecified), “inactive”; in that of `Cc1ccc(NS(=O)(=O)c2ccc(-c3ccc(=O)[nH]n3)o2)c(C)c1`, “inactive”. In the case of `COC(=O)c1noc(C)c1-c1ccnn1C(=O)c1ccc(Cl)cc1` it was “inactive”. The figure for `COc1ccc(OC)c(-c2csc(-c3cccs3)n2)c1` is -11.7 (active). As for `O=C(COC(=O)c1cccs1)NCc1cccs1`, the B-score entry was “inactive”. In the case of `O=C(NC1CCC(O)CC1)c1ccccc1OCc1ccc(F)cc1` (stereo unspecified) it was “inactive”; in that of `COc1cccc(CN2CCNC(=O)C2CC(=O)N(C)CCc2ccccn2)c1` (stereo unspecified), “inactive”; in that of `COc1ccc(C)cc1NC(=O)NCCCCc1ccccc1`, “inactive”. In the case of `CC1=NN(c2cccc(Cl)c2)C(=O)C12CC(C)=C(C)CS2` (stereo unspecified) it was -11.1 (active); in that of `Brc1ccc(-c2noc(-c3ccccc3)n2)o1`, “inactive”; in that of `O=C(/C=C/c1ccccc1)Oc1coc(CSc2ncccn2)cc1=O`, “inactive”. The entry for `C#CC(C)(C)NC(=O)c1cnc(-c2ccccc2)nc1-c1ccccc1` is “inactive”; for `CCOC(=O)Cc1cc(=O)[nH]c(=O)[nH]1` it is -8.45 (active); for `O=C(Cc1ccccc1)NCc1ccc(F)cc1` it is “inactive”. Consider `Cc1cc(Cl)ccc1OCc1nc(-c2ccncc2)no1`, for which the B-score entry is “inactive”. As for `O=C(NCC1CCCO1)c1cc2c([nH]c3ccccc32)c(-c2ccc(F)cc2)n1` (stereo unspecified), the B-score result is “inactive”. The entry for `Cc1ccc(Cn2cc(C(=O)NN)c(=O)c3ccc(F)cc32)cc1` is “inactive”.

Turning to `C=CCc1cc(S(=O)(=O)c2ccc(O)c(CC=C)c2)ccc1O`, the B-score is -11.9 (active). The entry for `CNC(C)C#Cc1ccc2sc3cc(OC)c(OC)cc3c(=O)c2c1` (stereo unspecified) is “inactive”. In the case of `COc1ccc(OC)c(C(=O)c2coc3ccc(O)c(CN4CCOCC4)c23)c1` it was “inactive”; in that of `Cc1cccc2[nH]c(CN(C)C(=O)C3CCC(=O)N(CCc4ccccc4)C3)nc12` (stereo unspecified), “inactive”; in that of `O=C(COc1ccc(NC(=O)c2ccccc2[N+](=O)[O-])cc1)c1ccc(F)cc1`, “inactive”. In the case of `COc1ccc(-c2nnn(CC(=O)N(CCO)C(C(=O)NC3CCCC3)c3ccc(F)cc3)n2)cc1` (stereo unspecified) it was “inactive”; in that of `COc1ccc(CCn2nnnc2C(c2ccccc2)N2CCN(C)CC2)cc1OC` (stereo unspecified), “inactive”.

Take `COc1ccc(-c2c(C(C)=O)c(C)nc3sc4c(=O)n(-c5ccc(C)cc5)nnc4c23)cc1`: the B-score result was “inactive”. In the case of `C=C(Br)CN1CCN(CC(=C)Br)CC1` it was “inactive”.

`CC(C)(C)NC(=O)COC(=O)c1cc(Br)ccc1Cl`: the B-score result was “inactive”. Consider `COc1ccc(OCC(=O)Nc2ccc(NC(=O)c3ccco3)c(C)c2)cc1`, for which the B-score result is “inactive”. In the case of `C[C@@H]1O[C@@H](OC[C@H]2O[C@@H](Oc3c(-c4ccc(O)cc4)oc4cc(O)cc(O)c4c3=O)[C@H](O)[C@@H](O)[C@@H]2O)[C@H](O)[C@H](O)[C@H]1O` it was “inactive”. The figure for `CCC(c1nnnn1Cc1ccco1)N(CCc1ccccc1)Cc1cc2cccc(C)c2[nH]c1=O` (stereo unspecified) is -8.62 (active); for `O=C(CN1C(=O)S/C(=C\c2ccccc2Cl)C1=O)NC1C=CS(=O)(=O)C1` (stereo unspecified) it is “inactive”; for `Cc1cc(C)cc(Oc2c(C(F)(F)F)oc3cc(OCC(=O)O)ccc3c2=O)c1` it is “inactive”.

Consider `COc1ccc(CN(C)C(=O)CC(c2ccccc2)c2ccccc2)cc1`, for which the B-score result is “inactive”. The figure for `COc1ccc(CCNC(=O)c2ccccc2OCc2ccccc2)cc1` is -8.98 (active); for `CCOc1c(OC)cccc1C(=O)NCC1(c2ccccc2)CCCC1` it is “inactive”. Take `COc1cc(-c2nnc(Cn3cc(C(F)(F)F)ccc3=O)o2)cc(OC)c1OC`: the B-score entry is “inactive”.

Turning to `Cc1ccc(N2CC(C(=O)Nc3ccc(S(=O)(=O)N4CCCC4)cc3)CC2=O)cc1C` (stereo unspecified), the B-score entry was “inactive”.

For `COc1ccccc1C(c1nnnn1CC1CCCO1)N1CCN(c2ccccc2)CC1` (stereo unspecified), the B-score entry is “inactive”. The entry for `CNc1ccc([N+](=O)[O-])cc1C(=O)O` is “inactive”. The entry for `Cc1ccc(-c2csc(N3CCN(c4cc5c(cc4Cl)nc(-c4ccncc4)n5CCOCCO)CC3)n2)cc1` is “inactive”. In the case of `Fc1cccc(Cl)c1CSc1ccc(-c2ccco2)nn1` it was -14.1 (active).
